Screening results (PubChem)
Pf growth 96h: P. falciparum growth inhibition at 96 hour, primary screen for plastid delayed-death inhibitors. P. falciparum luciferase reporter growth, 96 h. Potency, µM (top dose mostly 28.7 µM), usual class: inhibitors. actives 6.9% (n = 320,000)
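Readout is luminescence from an integrated firefly luciferase in P. falciparum. Red cells, 2% hematocrit and 0.05% parasitemia final, were cultured with compound through two parasite generations (96 hours) at 37 C, 5% CO2.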
HCMV antiviral: blocks human cytomegalovirus replication. HFF cells, HCMV-luciferase reporter, 72 h; stronger effect = lower value. activity change, negative = inhibition, % at 57.5 µM. actives 4.5% (n = 410,000); in the data active = activity change below about -60%; inconclusive = no clear call, values can overlap the other calls; inactive = above about -39%
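Human foreskin fibroblasts infected with luciferase-reporter HCMV at MOI 1 PFU/cell, compounds at two doses. Luciferase measured 72 h post infection; normalized to buffer-only basal and Salinomycin (10uM) controls.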
SARS PLP yeast: blocks SARS-CoV papain-like protease in a yeast assay; AID 485353; Potency, µM (top dose mostly 32.9 µM), hits mostly activators; actives 0.19% (n = 330,000); S. cerevisiae expressing SARS-CoV PLpro, growth rescue; calls by dose curve; note: nearly all actives have a fitted effect of over 55% in size
HCV inhibitor: blocks hepatitis C virus. Potency, µM (highest dose often 41.8 µM), hits mostly inhibitors. AID 651820. Huh7.5.1 HCVcc-Cre infection, luciferase reporter, 44 h. actives 3.4% (n = 340,000)
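Luciferase read-out (15 sec integration) after a 15 min room-temperature substrate step quantifies HCVcc-Cre infection. Cells, 1,000 per well, had compound added 4 h post-plating, then virus at ~0.5 moi, and were cultured 44 h.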
Sm TGR block: inhibitors of Schistosoma mansoni thioredoxin glutathione reductase. Q962Y6. purified TGR, DTNB reduction, TNB absorbance 405 nm. Potency, µM (titrated, usually from 114 µM), usual class: inhibitors. actives 3% (n = 360,000). AID 485364; note: nearly all actives have a fitted effect of over 60% in size
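TGR 20 nM + NADPH 100 uM (dispensed conc.), cpd preinc 15 min RT; start with NADPH (500 uM addition) then DTNB (15 mM addition). Kinetic TNB absorbance, 405 nm filter. Four-parameter Hill fit across titration.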
Pf growth 48h: P. falciparum growth inhibition at 48 hours (one generation) | actives 5.9% (n = 310,000) | P. falciparum luciferase growth in erythrocytes, 48 h | Potency, µM (series often up to 28.7 µM), usual class: inhibitors
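A one-generation exposure of luciferase-tagged malaria parasites in RPMI 1640/Albumax erythrocyte culture, 37 C and 5% CO2. Inhibition is inferred from decreased luminescence after adding detection reagent.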
Numbers stand for hits; n = inactive; u = inconclusive; x = no result given; [ ] = remark or other dose. Rows were chosen to be rich in hits. Some 15% of all compounds tested hit in one or more screens of this group. Unless noted, calls come from the whole dose curve; as a rule, active = well fitted curve in the direction sought with a large enough effect; inconclusive = small, poorly fitted or top-dose-only effect, or another doubt; inactive = no such curve, though single readings can be large; an effect the other way counts as inactive or inconclusive.

SMILES	Pf growth 96h	HCMV antiviral	SARS PLP yeast	HCV inhibitor	Sm TGR block	Pf growth 48h
COCCN(C(=O)CCCC(=O)Nc1ccccn1)C(C(=O)NC1CCCCC1)c1ccc(C)cc1 (stereo not given)	n	n	n	n	n	n
c1ccc(CN(Cc2cccs2)C(c2cccs2)c2nnnn2C2CCCC2)cc1 (stereo not given)	x	n	n	u	n	13.1µM
Cc1ccc(N2C(=O)/C(=C/c3ccc(CN(CCC#N)S(C)(=O)=O)o3)C(=O)NC2=S)cc1C	n	x	n	x	3.2µM	n
CCOCCCNc1c2c(nc3cc(-c4ccc(F)cc4)nn13)CCC2	u	n	n	n	n	n
CCC(C)(C)n1nnnc1C(c1cccs1)N1CC=C(c2ccc(F)cc2)CC1 (stereo not given)	u	-63	n	u	u	7.4µM
CCOC(=O)C1=Nc2ccccc2C1=[N+]=[N-]	n	-100	n	u	n	u
C=CCN=C1N[C@@H](c2ccccc2)C(C(=O)OC)=C(C)N1CC	u	x	n	n	n	n
Cc1ccc2nsnc2c1NC(=O)COc1ccccc1	u	n	n	n	n	u
COc1ccccc1N=Nc1[nH]c2ccc(C)cc2c1O	u	n	n	n	n	n
CC1=C(C(=O)OCc2ccccc2)C(c2ccc(-c3ccccc3)cc2)NC(=O)N1CCCC(=O)O (stereo not given)	x	n	x	x	x	x
CCOC(=O)N1CCN(CCC(=O)Nc2cccc(F)c2)CC1	x	n	x	x	n	x
CSCC[C@H]1COC[C@@H](Cc2ccccc2)N1c1ccccc1	x	n	x	x	x	x
NC(=O)c1ncn(C2OC(CO)C(O)C2O)n1 (stereo not given)	12µM	x	x	x	x	u
Cc1ccc(C(=O)N(CCCN(C)C)c2nc3ccc(Cl)cc3s2)cc1C	u	n	n	u	n	11.7µM
C=CCn1c(CCCNC(=O)CCC)nc2ccccc21	n	n	n	n	n	n
CC1CCCC(NC(=O)COC(=O)c2ccc3ncsc3c2)C1C (stereo not given)	n	n	n	n	n	n
CC(C)c1ccc(NC(=O)C2CCN(S(=O)(=O)c3cccc4nonc34)CC2)cc1	x	n	x	x	n	x
O=C(c1cc(C2CC2)nn1-c1ccccc1)N1CCN(S(=O)(=O)c2c(F)cccc2F)CC1	u	n	n	u	n	7.4µM
C=CCNC(=O)/C(C#N)=C/c1c(N2CCN(c3cccc(Cl)c3)CC2)nc2c(C)cccn2c1=O	u	n	n	n	n	8.3µM
O=C(COc1ccccc1)Nc1nnc2n1CCS2	x	n	x	x	n	x
Cc1ccc(Cn2nnc3c(=O)[nH]c(C4CCN(S(=O)(=O)c5ccc(F)cc5)CC4)nc32)cc1	x	n	n	n	n	n
CCC(=O)/C=C1/Sc2ccc(OC)cc2N1CC	n	n	n	u	n	u
OCc1cnc[nH]1	9.3µM	n	n	n	n	u
COc1ccc(-c2nc3n(n2)C(c2cccnc2)C(C(N)=O)=C(C)N3)cc1 (stereo not given)	11.7µM	n	n	n	n	n
CCCCCn1c(CCCNC(=O)c2cccc(C)c2)nc2ccccc21	x	-85.1	x	x	n	x
SMILES	Pf growth 96h	HCMV antiviral	SARS PLP yeast	HCV inhibitor	Sm TGR block	Pf growth 48h
COc1ccc(NC(=O)CSc2ccc3nc(-c4ccccc4)cn3n2)c(OC)c1	x	n	x	x	n	x
CC(=O)Nc1ccc(-c2csc(Nc3ccc(Cl)cn3)n2)cc1	n	-61.1	n	u	n	n
Cc1ccc(CNC(=O)CCC2CCCN(Cc3c(C)nn(C(C)C)c3C)C2)o1 (stereo not given)	8.28µM	n	n	n	n	n
CN(C1CCCCC1)S(=O)(=O)c1ccc2c(c1)c(=O)c(C(=O)O)cn2C	x	n	x	x	x	x
Cc1ccc2c(c1)sc(-c1ccc(N(C)C)cc1)[n+]2C	u	-96	n	3.5µM	n	n
CCCc1nc(SCC(=O)N2CCCC2)c2ccccc2n1	n	-89.2	n	n	n	n
COC(=O)CC1N(S(=O)(=O)c2ccc(C)cc2)c2ccccc2C1(C(=O)OC)C(=O)OC (stereo not given)	x	n	x	x	x	x
O=S(=O)(Nc1cccnc1)c1ccc(Cl)cc1	x	n	n	n	n	n
Cn1nccc1NC(=O)Nc1cccc(Cl)c1Cl	n	u	n	n	n	n
CCN(CC)C(=S)Sc1c(-c2ccccc2)c2cc(Cl)ccc2[nH]c1=O	x	n	n	n	n	u
CCCC[C@]12Cc3cc(C#N)ccc3C(O1)c1c(c3cc(F)ccc3oc1=O)O2	1.35µM	x	n[6.58 µM]	x	n[22.9 µM]	n[5.75 µM]
Cc1cccc(OCCSc2nnc(-c3cccs3)o2)c1	x	n	x	x	n	x
CC1CC(C)CN(c2cc(N(C)CCO)c([N+](=O)[O-])c3nonc23)C1 (stereo not given)	n	n	n	n	n	n
NC(CCc1ccccc1)c1csc(NC(=O)Nc2cccc(C(F)(F)F)c2)n1 (stereo not given)	x	-98.1	x	x	x	x
Cc1c(C(=O)NCCO)[n+](=O)c2ccccc2n1[O-]	n	x	x	x	x	n
Cc1nn(-c2ccccc2)c(C)c1/C=N/NC(=O)CSc1nnc(SCc2cccc3ccccc23)s1	10.4µM	n	n	14.1µM	n	n
CCOC(=O)c1c(/N=C/c2ccc(OC)cc2O)sc2c1CCN(C)C2	5.2µM	n	n	n	u	10µM
C#CCOCCOCCOCCNc1nc(N2CCOCC2)nc(N2CCN(C(=O)CCCCCCCCCCNC(=O)[C@H](CO)n3cc(CCCCCN)nn3)CC2)n1	0.83µM	n	n	n	n	0.33µM
Cc1ccc(NC(=O)CN2CCOCC2)cc1C	n	n	n	n	n	n
COc1ccc(Cc2c(O)[nH]c(=S)[nH]c2=O)cc1	0.37µM	n	n	n	n	n
CC1(C)CC(=O)C=C(c2ccc(F)cc2OCc2ccccc2)C1	u	n	n	20µM	n	u
Cc1ccc2occ(C(c3nnnn3C3CCCC3)N3CCN(C(=O)c4ccco4)CC3)c(=O)c2c1 (stereo not given)	u	n	n	n	17.8µM	u
CCOc1cccc(C(=O)Nc2ccc(N(CC)CC)cc2)c1	u	n	n	u	n	n
CCCCN(CCCC)CCNC(=O)c1cc(=O)[nH]c2ccc(S(=O)(=O)N3CCCCCC3)cc12	x	u	x	x	n	x
C[C@@]12C(=O)N(c3cccc(F)c3)C(=O)N1[C@H](c1ccc(Cl)cc1)[C@@H]1C(=O)N(C3CCCCC3)C(=O)[C@@H]12	n	n	n	u	n	12µM
COC(=O)c1ccc(Cn2cnc3ccccc3c2=O)cc1	u	n	n	n	n	n
Cc1onc(-c2c(Cl)cccc2Cl)c1-c1nnc(-c2ccc(Cl)cc2)o1	n	n	n	17.8µM	n	u
